In PubChem BioAssay (NCI) one finds growth inhibition data, which are given here for eight compounds.

SMILES strings stand for the structures. This is part of a sample that, as a whole, favours compounds with a hit. Of some 79,000 tested, about 15% had one in any assay. Values without a mark were called inactive. Calls of active or inactive are those of the source. Rule as the data show it: active = growth inhibition above about 70%; inactive = the rest.

A short description of test [1]: NCI Yeast Anticancer Drug Screen. Data for the rad50 strain (AID 155).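 Also: 0% = growth of vehicle-only cultures of the same strain.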 The note with it: S. cerevisiae rad50 strain growth inhibition, hits give high values. An outline of the steps: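 Vehicle-treated cultures provide the reference for the growth inhibition reported for compound-exposed, repair-deficient yeast.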
Test [2] is described as follows: NCI Yeast Anticancer Drug Screen. Data for the mec2-1 strain (AID 157). The note with it: S. cerevisiae mec2-1 strain, hits give high values. An outline of the steps: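 Compounds were applied to mec2-1 yeast cells. Their growth was then compared with that of vehicle-treated cultures to give growth inhibition.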
Test [3] in a line: NCI Yeast Anticancer Drug Screen. Data for the sgs1 mgt1 strain (AID 161).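 Also: 0% = growth of cultures given vehicle only.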 The note with it: S. cerevisiae sgs1 mgt1 strain, hits give high values. An outline of the steps: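 Growth of a repair-deficient yeast mutant was monitored after compound treatment and expressed as inhibition relative to vehicle-treated cultures.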
Test [4] is described as follows: NCI Yeast Anticancer Drug Screen. Data for the cln2 rad14 strain (AID 165).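 Also: 0% = growth equal to vehicle treated cultures.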 The note with it: S. cerevisiae cln2 rad14 strain, hits give high values. An outline of the steps:
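Strain: cln2 rad14 yeast, altered in cell cycle control and DNA damage repair. Read-out: growth inhibition vs vehicle.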

Test [5] in a line: NCI Yeast Anticancer Drug Screen. Data for the bub3 strain (AID 167). The settings on record: S. cerevisiae bub3 mutant strain, hits give high values. An outline of the steps:
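Mutant yeast screening strain plus compound; vehicle-treated cultures serve as the 0% inhibition reference.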

Test [6] in a line: NCI Yeast Anticancer Drug Screen. Data for the mlh1 rad18 strain (AID 175). The settings on record: S. cerevisiae mlh1 rad18 strain growth inhibition, hits give high values. The essentials: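 A repair-deficient yeast strain is exposed to test compound, and growth is scored relative to vehicle-treated controls.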
Setting [7] is: at 5.0 µM (retest, dose inferred, filed as 0.5).
[8] abbreviates: at 50.0 µM (retest, dose inferred, filed as 5.0).

Turning to `CC(C)(C)NC(=S)N/N=C/c1cc(Cl)cc(Cl)c1O`, the growth inhibition in test [1] (setting [7]) was 65%; in test [1] (setting [8]), 72% (active); in test [1] (at 50.0 µM), 77.1% (active); in test [2] (setting [7]), 64%; in test [2] (setting [8]), 84% (active); in test [2] (at 50.0 µM), 90% (active). Also, the growth inhibition was 97% (active) in test [3] (setting [7]); 99% (active) in test [3] (setting [8]); 90.4% (active) in test [3] (at 50.0 µM); 88% (active) in test [4] (setting [7]); 93% (active) in test [4] (setting [8]); 82.7% (active) in test [4] (at 50.0 µM). The growth inhibition in test [5] (setting [7]) is 97% (active); in test [5] (setting [8]), 98% (active); in test [5] (at 50.0 µM), 84.7% (active); in test [6] (setting [7]), 74% (active); in test [6] (setting [8]), 87% (active); in test [6] (at 50.0 µM), 80.7% (active).

For `C/C(=N/Nc1ccc([N+](=O)[O-])cc1[N+](=O)[O-])C(=O)O`, the growth inhibition in test [1] (setting [7]) was 11%; in test [1] (setting [8]), 69%; in test [1] (at 50.0 µM), 95.3% (active); in test [2] (setting [7]), 2%; in test [2] (setting [8]), 63%; in test [2] (at 50.0 µM) it was 59.8%. The growth inhibition was -1% in test [3] (setting [7]); 76% (active) in test [3] (setting [8]); 97.5% (active) in test [3] (at 50.0 µM); -1% in test [4] (setting [7]); 21% in test [4] (setting [8]); 13.2% in test [4] (at 50.0 µM). For the same compound, the growth inhibition in test [5] (setting [7]) was -1%; in test [5] (setting [8]), 72% (active); in test [5] (at 50.0 µM), 98.5% (active); in test [6] (setting [7]), -2%; in test [6] (setting [8]), 91% (active); in test [6] (at 50.0 µM), 96.8% (active).

Consider `CC(C)(C)[Si](C)(C)OCC1OC(n2cc(I)c(N)nc2=O)C(O[Si](C)(C)C(C)(C)C)C1O[Si](C)(C)C(C)(C)C` (centres undefined), for which the growth inhibition in test [1] (setting [7]) is 48%; in test [1] (setting [8]), 97% (active); in test [1] (at 50.0 µM) it was 27.1%; in test [2] (setting [7]), 9%; in test [2] (setting [8]), 98% (active); in test [2] (at 50.0 µM), 60.8%. For the same compound, the growth inhibition in test [3] (setting [7]) is 85% (active); in test [3] (setting [8]) it was 98% (active); in test [3] (at 50.0 µM), 36.1%; in test [4] (setting [7]), 1%; in test [4] (setting [8]) it was 51%; in test [4] (at 50.0 µM) it was 32.3%. The growth inhibition was 9% in test [5] (setting [7]); 99% (active) in test [5] (setting [8]); 38.4% in test [5] (at 50.0 µM); 33% in test [6] (setting [7]); 94% (active) in test [6] (setting [8]); 86.7% (active) in test [6] (at 50.0 µM).

Consider `O=C(CNC(=O)Nc1ccc(NC(=O)NCC(=O)Nc2ccc(C3=NCCN3)cc2)cc1)Nc1ccc(C2=NCCN2)cc1`, for which the growth inhibition was 3% in test [1] (setting [7]); -2% in test [1] (setting [8]); 98.2% (active) in test [1] (at 50.0 µM); -16% in test [2] (setting [7]); -3% in test [2] (setting [8]); 88.4% (active) in test [2] (at 50.0 µM). Also, the growth inhibition in test [3] (setting [7]) is 2%; in test [3] (setting [8]), -3%; in test [3] (at 50.0 µM) it was 98.8% (active); in test [4] (setting [7]), 5%; in test [4] (setting [8]), 5%; in test [4] (at 50.0 µM), 30.7%. Also, the growth inhibition in test [5] (setting [7]) was 0%; in test [5] (setting [8]), -5%; in test [5] (at 50.0 µM), 96.4% (active); in test [6] (setting [7]) it was 4%; in test [6] (setting [8]) it was 20%; in test [6] (at 50.0 µM), 95.2% (active).

As for `OC(c1ccccc1)(c1ccccc1)C(F)(Cl)Cl`, the growth inhibition in test [1] (setting [7]) was 1%; in test [1] (setting [8]), 10%; in test [1] (at 50.0 µM), 52.2%; in test [2] (setting [7]) it was 0%; in test [2] (setting [8]) it was 58%; in test [2] (at 50.0 µM) it was 94.8% (active). For the same compound, the growth inhibition in test [3] (setting [7]) was -4%; in test [3] (setting [8]), 15%; in test [3] (at 50.0 µM) it was 64.4%; in test [4] (setting [7]), 1%; in test [4] (setting [8]), 17%; in test [4] (at 50.0 µM), 92.9% (active). Moreover, the growth inhibition in test [5] (setting [7]) was -14%; in test [5] (setting [8]) it was 9%; in test [5] (at 50.0 µM) it was 98.5% (active); in test [6] (setting [7]) it was -2%; in test [6] (setting [8]), 37%; in test [6] (at 50.0 µM), 39.5%.

On to `OCc1cc2c([nH]c3ccccc32)c(C(O)CO)n1` (centres undefined), for which the growth inhibition is -2% in test [1] (setting [7]); -6% in test [1] (setting [8]); 92.9% (active) in test [1] (at 50.0 µM); 0% in test [2] (setting [7]); -3% in test [2] (setting [8]); 94.5% (active) in test [2] (at 50.0 µM). The growth inhibition in test [3] (setting [7]) was -2%; in test [3] (setting [8]), -3%; in test [3] (at 50.0 µM) it was 94.5% (active); in test [4] (setting [7]) it was 0%; in test [4] (setting [8]), -1%; in test [4] (at 50.0 µM), 92.7% (active). For the same compound, the growth inhibition is 2% in test [5] (setting [7]); -2% in test [5] (setting [8]); 93.3% (active) in test [5] (at 50.0 µM); 1% in test [6] (setting [7]); -4% in test [6] (setting [8]); -68.3% in test [6] (at 50.0 µM).

As for `O=C(Nc1ccc(Cl)cc1)NS(=O)(=O)c1ccc2c(c1)CCC2`, the growth inhibition is -18% in test [1] (setting [7]); 35% in test [1] (setting [8]); 59.2% in test [1] (at 50.0 µM); -40% in test [2] (setting [7]); 16% in test [2] (setting [8]); 39.4% in test [2] (at 50.0 µM). Further, the growth inhibition in test [3] (setting [7]) is -30%; in test [3] (setting [8]) it was 57%; in test [3] (at 50.0 µM), 69.8%; in test [4] (setting [7]), -23%; in test [4] (setting [8]), 38%; in test [4] (at 50.0 µM), 59%. Further, the growth inhibition in test [5] (setting [7]) is -14%; in test [5] (setting [8]), 62%; in test [5] (at 50.0 µM), 30.4%; in test [6] (setting [7]) it was -47%; in test [6] (setting [8]), 27%; in test [6] (at 50.0 µM), 45.6%.

For the compound `Cn1c(=S)c2[nH]c(SCCN3CCCC3)nc2n(C)c1=O`, the growth inhibition in test [1] (setting [7]) was 83% (active); in test [1] (setting [8]), 99% (active); in test [1] (at 50.0 µM), 90.8% (active); in test [2] (setting [7]) it was 70% (active); in test [2] (setting [8]), 99% (active); in test [2] (at 50.0 µM), 61.2%. In addition, the growth inhibition in test [3] (setting [7]) is 53%; in test [3] (setting [8]), 94% (active); in test [3] (at 50.0 µM) it was 67.5%; in test [4] (setting [7]), 28%; in test [4] (setting [8]) it was 79% (active); in test [4] (at 50.0 µM), 1.75%. For the same compound, the growth inhibition in test [5] (setting [7]) is 61%; in test [5] (setting [8]), 99% (active); in test [5] (at 50.0 µM), 68%; in test [6] (setting [7]), 37%; in test [6] (setting [8]), 95% (active); in test [6] (at 50.0 µM) it was 97.2% (active).
